Dicer inh: human Dicer pre-microRNA cleavage inhibition. Q9UPY3. cat-ELCCA pre-miR-21 Dicer processing, chemiluminescence; hits give high values. z-score at 25 µM. 47,000 tested, 6% active. AID 1347074; in the data active means z-score above about 3, passing the limit was not always enough;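 further: higher signal means more uncleaved substrate so more Dicer inhibition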
Of the large screens only hits and unclear results are named; the others gave an inactive call. Many of the other results were omitted from the sample, so hits are more common in it than they were.

O=C1/C(=C/c2ccco2)CC/C1=C\c1ccco1	Dicer inh 31
CN(C)c1scc(-c2ccccc2)c1C#N	Dicer inh 15
Cn1c(=O)c2c(nc(NCc3ccccn3)n2C)n(C)c1=O	none
C/C(Nc1ccc(F)cc1)=C1/CCOC1=O	Dicer inh 3.2
CCCOc1ccccc1C1C(C(=O)OCC2CCCO2)=C(C)NC2=C1C(=O)CCC2 (stereo not given)	none
COc1ccc(Br)c(OC)c1C(=O)NC(=O)Nc1c(F)cccc1F	none
CN(C)/C=N/c1nnc(SCc2ccc(Cl)cc2)s1	none
Cc1ccc(C2C(C(=O)c3ccc(C)o3)=C(O)C(=O)N2Cc2cccnc2)cc1 (stereo not given)	none
Cc1ccc(S(=O)(=O)c2c(C)cc(C)cc2C)cc1	none
N/C(=N\OC(=O)CCn1cccc(C(F)(F)F)c1=O)c1cccc(Cl)c1	none
Cc1cc2n(n1)C(c1ccccc1Cl)Nc1c(C)cccc1-2 (stereo not given)	Dicer inh 5.9
Cn1c(=O)c2c(nc(Sc3ccccc3N)n2C)n(C)c1=O	none
COc1cc2ccccc2cc1C(=O)Nc1sc2c(c1C#N)CCC2	none
CCOC(=O)Cn1nc2n(c1=O)-c1ccccc1SC2	none
Cc1ccc2nc(-c3ccc(F)cc3)cn2c1	none
CC(C)(C)c1ccc(-c2nc(NC(=O)CSc3ncn[nH]3)ns2)cc1	Dicer inh 7.07
O=C(NCc1cccs1)NC(=O)c1c(Cl)cccc1Cl	none
CC1CCc2oc3ccc(NS(=O)(=O)c4cccc5cccnc45)cc3c2C1 (stereo not given)	none
COc1cc2c(cc1OC)-c1c(C#N)c(-c3ccc(C)cc3)c(C(=O)c3cccs3)n1CC2	Dicer inh 6.22
CN(C)c1ccc(NC(=O)c2cc3c(n(-c4ccccc4)c2=O)CC(C)(C)CC3=O)cc1	none
CO/N=C1\CCCc2c(C(=O)N/N=C/c3ccccc3Cl)sc(SC)c21	none
CC(C)(CO)NC(=S)Nc1ccc(F)cc1	none
Cc1nn(-c2ccc([N+](=O)[O-])cc2)c(N)c1C(N)=S	none
CSC(=CC(=O)c1ccc(Cl)cc1)SC	none
Cc1cccc(N2C(=O)C3C4C=CC(C4)C3C2=O)n1 (stereo not given)	none
O=C(CSc1n[nH]c(-c2ccccc2Cl)n1)c1ccc(O)c(O)c1	Dicer inh 4.89
Cn1c(NCc2ccc3c(c2)OCO3)nc2c1c(=O)n(Cc1ccccc1F)c(=O)n2C	none
CCOC(=O)NC(=S)Nc1ccc(C(C)(C)C)cc1NC(=S)NC(=O)OCC	none
CCc1ccc2nc(NC3=NCN(CC4CCCO4)CN3)nc(C)c2c1 (stereo not given)	none
Cc1cccc(C)c1NC(=O)N(Cc1ccccc1)C(=O)CC#N	none
CCOC(=O)C(O)(NC(=O)c1c(F)cccc1F)C(F)(F)F (stereo not given)	none
FC(F)(F)c1cccc(-n2cccc2)c1	none
CC(c1ccccc1)n1c(CCc2ccc(O)cc2)n[nH]c1=S (stereo not given)	none
O=C1CC(c2ccccc2)CC2=C1C(c1ccc(F)c(F)c1)Nc1ccccc1N2 (stereo not given)	Dicer inh 4.63
O=C(CCSc1nnc(NC(=O)Cn2c(=O)oc3ccccc32)s1)Nc1ccccc1	none
Oc1ccc2ccccc2c1N=Nc1ccccc1F	none
Cc1ccc2c(=O)c(C(=O)c3ccccc3C)coc2c1	none
N#Cc1cnn(-c2ncnc3c2cnn3-c2ccccc2)c1N	none
CCOC(=O)c1cnc2cc(C)[nH]n2c1=O	none
Oc1ccccc1-c1ccnc2cc(-c3ccc(Cl)cc3)nn12	Dicer inh 3.3
Cn1c(=O)c2c(ncn2CC(O)CN2CCN(CCO)CC2)n(C)c1=O (stereo not given)	none
CC(C)(C)c1cc(NC(=O)Nc2ccc(Cl)cc2Cl)no1	none
CN(C)c1nc2c(c(=O)n(C)c(=O)n2C)n1CC(O)COc1ccccc1 (stereo not given)	none
Cc1ccc(-c2n[nH]c(=S)o2)cc1	Dicer inh 4.84
S=C(Nc1ccccc1)N1c2ccccc2Sc2ccccc21	none
O=C1c2cccc(Oc3ccccc3)c2C(=O)c2c(Oc3ccccc3)cccc21	none
Cc1onc(-c2ccccc2)c1-c1csc(-c2ccc(-c3csnn3)cc2)n1	none
Cc1onc(-c2ccccc2)c1C(=O)Nc1cc(C(F)(F)F)ccc1N1CCc2ccccc2C1	none
O=C(Nc1ccc2oc(-c3cccc4ccccc34)nc2c1)c1ccc([N+](=O)[O-])o1	none
CCOC(=O)c1ccc(Oc2sccc2[N+](=O)[O-])cc1	Dicer inh 3.43
COc1cc(OC)cc(C(=O)Nc2nc3c(s2)Cc2cc(OC)ccc2-3)c1	none
COc1cccc2c1OC(C(C)C)N1N=C(c3cc(Cl)ccc3O)CC21 (stereo not given)	none
CCOc1cc(C2C(C(=O)OC)=C(C)NC3=C2C(=O)c2ccccc23)c(Cl)cc1OC (stereo not given)	none
Cc1ccc(-c2csc3nnc(SCC(=O)Nc4nsc(-c5ccccc5)n4)n23)cc1	Dicer inh 4.59
c1ccc(-c2c(-c3ccccc3)n(Cc3ccco3)c3ncn4nc(-c5ccco5)nc4c23)cc1	Dicer inh 5.6
N#Cc1c(NC(=O)c2ccccc2)sc2c1CCCCC2	Dicer inh 3.22
COc1ccc(NC(=O)c2cccc3c2-c2ccc(I)cc2C3)cc1	none
O=C1/C(=C\c2cccs2)N=C(c2ccccc2)N1Cc1ccc(Cl)cc1	none
O=C1NN(c2ccccc2)C(=O)C2C3c4ccccc4C(c4ccccc43)C12 (stereo not given)	none
CSCCC(NC(=O)c1ccc(C(F)(F)F)cc1)C(=O)NNS(=O)(=O)c1ccc(Cl)cc1 (stereo not given)	none
COc1nc(-c2ccccc2)ccc1-c1noc(-c2ccc(C)cc2)n1	none
CC(=O)NN(C)c1ccc(C(F)(F)F)cc1NS(=O)(=O)c1cc(C(F)(F)F)cc(C(F)(F)F)c1	none
Cn1c2c(c(=O)n(C)c1=O)C(c1ccsc1)C1=C(N2)c2ccccc2C1=O (stereo not given)	Dicer inh 7.8
CCOC(=O)c1c(N2C(=O)CSCC2=O)sc2c1CCCC2	none
Cc1cccn2cc(-c3cccc(S(=O)(=O)N4CC(C)CC(C)C4)c3)nc12 (stereo not given)	none
COCCCN1C(=O)C(=O)/C(=C(\O)c2ccc(OC)cc2)C12C(=O)N(C)c1ccccc12 (stereo not given)	none
O=C(NC(=S)Nc1ccccc1Cl)c1ccccc1	none
COCCOC(=O)C1=C(C)NC2=C(C(=O)CC(C)(C)C2)C1c1ccc(OC)c(OC)c1 (stereo not given)	Dicer inh 3.7
Fc1ccc(/C=N/Nc2c(Cl)cc(C(F)(F)F)cc2Cl)cc1Cl	none
COc1ccc(-c2cc(C(F)(F)F)n3ncnc3n2)cc1	none
NC(=S)N/N=C1\CCSc2ccc(F)cc21	none
COc1ccc(Br)cc1C1CC(=O)c2c(ccc3ccccc23)N1 (stereo not given)	Dicer inh 3.3
CC(=O)C(C=Nc1ccc(Cl)cc1Cl)C(C)=O	none
COc1ccc(OC)c(CN2CCN(Cc3ccco3)CC2)c1	none
CC(=O)Nc1ccc(NS(=O)(=O)c2ccc(C)cc2)cc1[N+](=O)[O-]	none
CCCN(CCC)S(=O)(=O)c1cccc(-c2cn3cccc(C)c3n2)c1	none
CC1=C(C#N)C(c2ccc(-c3ccccc3)cc2)C2=C(CCCC2=O)N1 (stereo not given)	none
CCCCCC(=O)Nc1nc2c(s1)CCc1cc(OC)ccc1-2	none
COc1ccccc1C1SCCN1S(=O)(=O)c1ccc(Cl)cc1 (stereo not given)	none
c1ccc(OCc2nnc3sc(-c4nn5c(COc6ccccc6)nnc5s4)nn23)cc1	none
O=C(O)c1cccc2cccc(S(=O)c3ccccc3)c12 (stereo not given)	none
NC(=O)N/N=C1\CCCc2ccccc21	none
CCOc1ccc(-c2nc(C#N)c(N3CC(C)OC(C)C3)o2)cc1 (stereo not given)	none
CCOc1cc(CNc2ncc(-c3ccc(Br)cc3)n2C)ccc1O	Dicer inh 3.42
O=C1c2ccccc2C(=O)c2c(NCCc3ccc(O)cc3)ccc(NCCc3ccc(O)cc3)c21	none
O=C1c2cc(S(=O)(=O)NC3CCCCC3)cc([N+](=O)[O-])c2-c2c1cc(S(=O)(=O)NC1CCCCC1)cc2[N+](=O)[O-]	none
COc1cccc(NC(=O)Nc2ccc(Oc3c(Cl)cccc3Cl)nc2)c1	none
Clc1ccc(-c2nc(-c3ccncc3)no2)cc1	none
Cc1ccc(-c2csc(N=C(N)N)n2)c(C)c1	none
COC(=O)CN(C#N)c1nc(C)cc(C)n1	Dicer inh 6.69
O=[N+]([O-])c1c(Nc2ccc(Cl)cc2)ccc2nsnc12	none
